PubChem BioAssay AID488977 (Johns Hopkins Ion Channel Center, 2010)
In all, about 310,000 compounds went through this assay and about 1,500 (0.48%) were called active.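 The calls were made as follows: active = initial fluorescence not abnormally high and integrated response B-score, plate-corrected, over 3 SD above library mean; inactive = the rest.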 What follows is part of a selection rich in actives, with near analogues and random picks from the rest.

The compounds below were run against High affinity choline transporter 1 (Homo sapiens) (UniProt Q9GZV3) (assay: allosteric activators of human choline transporter – cell-based, membrane potential dye, choline EC20, primary screen (AID 488977)). Details: CHT-expressing cells, at 10 µM, LV-AA mutant CHT in HEK293 cells; active compounds read high.
Chain of High affinity choline transporter 1 (Homo sapiens) (Q9GZV3 whole entry, looked up): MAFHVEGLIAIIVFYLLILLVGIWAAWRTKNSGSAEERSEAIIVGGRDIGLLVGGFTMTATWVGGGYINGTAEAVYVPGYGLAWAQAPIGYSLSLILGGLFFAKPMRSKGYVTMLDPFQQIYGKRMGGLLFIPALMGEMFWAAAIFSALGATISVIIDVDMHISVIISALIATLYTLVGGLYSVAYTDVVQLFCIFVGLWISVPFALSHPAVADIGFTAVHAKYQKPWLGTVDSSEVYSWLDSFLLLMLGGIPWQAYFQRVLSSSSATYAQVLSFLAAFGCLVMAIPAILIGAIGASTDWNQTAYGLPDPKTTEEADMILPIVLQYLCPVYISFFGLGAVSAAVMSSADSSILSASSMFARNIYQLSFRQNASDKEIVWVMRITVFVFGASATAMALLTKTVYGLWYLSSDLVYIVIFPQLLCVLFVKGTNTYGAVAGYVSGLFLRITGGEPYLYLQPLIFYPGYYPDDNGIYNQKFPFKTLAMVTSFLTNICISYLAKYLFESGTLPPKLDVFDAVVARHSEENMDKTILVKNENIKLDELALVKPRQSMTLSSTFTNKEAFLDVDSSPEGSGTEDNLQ

Compound | B-score
Cc1ccccc1NC(=O)COc1cccc2c1CCNC2=O | inactive
O=C1c2ccccc2C(=O)c2c1cccc2N1CCN(CCO)CC1 | 8.6 (active)
Cn1cc[n+](C)c1COc1ccc(C=O)cc1 | inactive
CCn1c(/C=C/Nc2ccccc2)[n+](CC)c2ccc(C(=O)OCC(F)(F)F)cc21 | 7.01 (active)
Cc1cc(C)c(S(=O)(=O)n2cc(C(C)C(N)C(=O)O)c3ccccc32)c(C)c1 (stereo not given) | inactive
COc1ccc(C(=O)NCc2cn3ccccc3n2)cc1 | inactive
Clc1c(OCCCn2ccnc2)ccc2ccccc12 | inactive
Cc1cccc(N2CCN(c3ccc(C(N)=O)cc3[N+](=O)[O-])CC2)c1C | inactive
CCN(CC(=O)Nc1cccc(S(=O)(=O)N2CCCCC2)c1)Cc1ccccc1 | inactive
O=C1c2ccccc2S(=O)(=O)N1CC(O)Cn1c2ccccc2c2ccccc21 (stereo not given) | inactive
Cc1ccc2nc(NC(=O)CSc3nc(=O)n(CCCN(C)C)c4c3CCC4)sc2c1 | inactive
CCCCCCCCCCOC(=O)Cn1c(COc2ccc(C)cc2)[n+](C)c2ccccc21 | 9.75 (active)
COc1ccc(/C=C2\SC(=S)N(CCCC(=O)NC3CCCC3)C2=O)cc1OC | inactive
O=C(NCc1ccccn1)c1cnc2sccn2c1=O | inactive
Cc1cccn2c(=O)c3cc(C(=O)N4COCC4(C)C)n(C)c3nc12 | inactive
Cc1ccc(Cn2cc(C(=O)NN)c(=O)c3ccc(F)cc32)cc1 | inactive
O=C(O)c1ccc2c(=O)n3c(nc2c1)/C(=C/c1ccc(Cl)c([N+](=O)[O-])c1)CC3 | inactive
CCOC(=O)[C@H]1[C@H]2COc3ccc(Cl)cc3[C@@H]2N2C(=O)c3cc(C)ccc3NC(=O)[C@@]12C | inactive
Cc1nnc(C)c2c(C)n(N)c(C)c12 | 9.77 (active)
COc1nc(N=C(N)N)nc2c(C)cccc12 | 8.19 (active)
CC(C)c1nc2sc3c(c2c(=O)n1N)CC(C)(C)OC3 | inactive
O=C(Cc1ccc(S(=O)(=O)N2CCOCC2)s1)N1CCN(c2ccc(C(F)(F)F)cc2[N+](=O)[O-])CC1 | inactive
Cc1noc(C)c1CSCC(=O)Nc1ccc(Br)cc1Cl | inactive
C#CCOCCOCCOCCNc1nc(N2CCN(C(=O)CCCCCCCCCCNC(=O)[C@H]([C@@H](C)CC)n3cc(CCCCN=C(N)N)nn3)CC2)nc(N2CCN(C(=O)CCCCCCCCCCNC(=O)[C@H](CO)n3cc(CCCSC)nn3)CC2)n1 | inactive
CCCc1cc(=O)oc2c(C)c(OC(C)C(=O)NCC(O)c3ccccc3)ccc12 (stereo not given) | inactive
C#CCOCCOCCOCCNc1nc(N2CCN(C(=O)CCCCCCCCCCNC(=O)[C@H](CCCCN)n3cc(C)nn3)CC2)nc(N2CCN(C(=O)CCCCCCCCCCNC(=O)[C@H](CO)n3cc(CCCSC)nn3)CC2)n1 | 7.24 (active)
O=C(NCCC1CCCCN1S(=O)(=O)c1ccc(Cl)cc1)C(=O)NCc1ccco1 (stereo not given) | inactive
COc1ccc(C(=O)NCC2CCCN2S(=O)(=O)c2cccs2)cc1OC (stereo not given) | inactive
CCN1CCN(c2ccc([N+](=O)[O-])cc2C(=O)c2ccc(Cl)cc2)CC1 | 8.73 (active)
Cc1cc(C)c(S(=O)(=O)N2CCCC2CNC(=O)c2ccc3c(c2)OCO3)c(C)c1 (stereo not given) | inactive
